# Source: PubChem BioAssay
# SMN2 splice enh: SMN2 splice variant enhancement; HEK293 SMN2-luciferase splicing reporter, luminescence, 30-36 h; Potency, µM (titrated, usually from 46.1 µM), for inactives: at the highest dose activity change, positive = activation, usual class: activators; hit rate 2.8% among 210,000; AID 1458; note: % of control where 0% means no effect; nearly all actives have a fitted effect of over 55% in size
#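 HEK293 cells carry an SMN2 […]–luciferase reporter in which exon 7 inclusion puts luciferase in frame. Cells were plated 10-12 h before compound addition, then incubated 30-36 h at 37C. ONE-Glo luminescence was read; sodium butyrate at 4.5 mM final served as control.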
# NPC1 promoter act: activates the NPC1 promoter; Potency, µM (top dose mostly 9.22 µM), for inactives: at the top dose activation, usual class: activators; Huh7 NPC1 promoter luciferase reporter, 24 h; AID 485313; hit rate 2.4% among 320,000; note: % of control where 0% means no effect; nearly all actives have a fitted effect of over 60% in size
#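 Huh7 reporter cells (NPC1 promoter driving luciferase) are dosed with compound for 24 h at 37 °C, 5% CO2; luciferase detection reagent is then added and luminescence measured after 10 min at ambient temperature.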
# ELG1 genotox: inducers of genotoxicity in HEK293T ELG1-luciferase cells. HEK293T ELG1-luciferase reporter, luminescence, 16 h. hit rate 1.3% among 330,000. Potency, µM (top dose mostly 46 µM), for inactives: top-dose activity change, positive = activation, most hits filed as activators. AID 504466; note: % of control where 0% means no effect; nearly all actives have a fitted effect of over 60% in size
#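 Genotoxic stress is detected as increased luminescence from luciferase-tagged ELG1 in HEK293T cells, measured with ONE-Glo after a 16 hr treatment at 37 °C.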
# Rab9 promoter act: activators of Rab9 promoter. AID 485297. Huh7 Rab9 promoter-luciferase reporter, luminescence, 24 h. Potency, µM (doses to about 9.22 µM), inactives show top-dose activation, negative = inhibition, actives largely listed as activators. hit rate 2.8% among 320,000; note: % of control where 0% means no effect; nearly all actives have a fitted effect of over 60% in size
#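 Huh7 cells stably carrying a Rab9 promoter-luciferase reporter, 1500 cells per well in OP-MEM I with 10% FBS, treated with compound 24 hours at 37C. Luciferase activity read by luminescence after 10 minutes with Amplite reagent.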
# Luc counter: blocks Kinase-Glo luciferase, a counter-screen artifact; Q27757; Kinase-Glo luciferase, ATP luminescence, 8 min; Potency, µM (highest dose often 38.3 µM), for inactives: top-dose activity change, negative = inhibition, usual class: inhibitors; hit rate 0.28% among 200,000; note: % is set by controls: 0 for no effect and ±100 for the full control effect; nearly all actives have a fitted effect of over 60% in size
#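 Compounds were added to a substrate mix at pH 7.2 (50 mM imidazole, 10 uM ATP, within the enzyme's linear range), followed by Kinase-Glo detection reagent; luminescence was measured after 8 minutes at ambient temperature.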
# FLuc modulator: inhibits or activates purified firefly luciferase, miR-21 counter-screen; P08659; purified FLuc, Km substrates, luminescence inhibition; Potency, µM (series often up to 57.5 µM), for inactives: at the top dose activity change, negative = inhibition, hits mostly inhibitors; hit rate 6.9% among 360,000; AID 588342;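 note: plate controls were vehicle for no effect and reference inhibitor for full effect; nearly all actives have a fitted effect of over 55% in size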
# Target sequence (P08659 whole entry, looked up): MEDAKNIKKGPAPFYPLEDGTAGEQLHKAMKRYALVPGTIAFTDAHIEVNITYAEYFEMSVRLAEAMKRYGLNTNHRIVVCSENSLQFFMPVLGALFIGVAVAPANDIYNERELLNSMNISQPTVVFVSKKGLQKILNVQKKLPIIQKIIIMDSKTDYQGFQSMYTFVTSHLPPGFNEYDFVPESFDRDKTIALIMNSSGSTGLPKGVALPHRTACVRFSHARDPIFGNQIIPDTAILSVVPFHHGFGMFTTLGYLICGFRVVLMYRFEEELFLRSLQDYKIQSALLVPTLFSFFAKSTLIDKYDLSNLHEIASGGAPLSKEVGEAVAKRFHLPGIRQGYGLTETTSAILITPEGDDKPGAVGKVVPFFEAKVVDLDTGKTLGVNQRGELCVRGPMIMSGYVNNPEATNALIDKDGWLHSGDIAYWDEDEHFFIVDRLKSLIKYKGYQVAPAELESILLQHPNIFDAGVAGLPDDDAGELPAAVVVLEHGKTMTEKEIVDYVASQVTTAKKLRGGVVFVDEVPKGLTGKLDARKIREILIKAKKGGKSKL
#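 Purified P. pyralis luciferase, 10 nM final, with Km-level 10 uM D-luciferin and 10 uM ATP in 50 mM Tris acetate pH 7.5, 10 mM Mg acetate, 0.01% Tween-20, 0.05% BSA; 6-point qHTS titration about 60 µM downward; luminescence read.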
# Numbers without * were called inactive; ? = inconclusive; . = not tested or not shown; [ ] = another dose, or the depositor's remark. Compounds with a hit are over-represented: about 7.3% of the library has one in this group of screens. Calls come from the whole dose curve; as a rule, active = well fitted curve in the direction sought with a large enough effect; inconclusive = small, poorly fitted or top-dose-only effect, or another doubt; inactive = no such curve, though single readings can be large; an effect the other way counts as inactive or inconclusive. Potency is the fitted concentration of half-maximal effect.
SMILES,SMN2 splice enh,NPC1 promoter act,ELG1 genotox,Rab9 promoter act,Luc counter,FLuc modulator
CC1(C(=O)OCC(=O)Nc2ccccc2)CC1(Cl)Cl (centres undefined),-11.4%,?,12.8%,?,-0.5%,16.9µM*
Cc1ccc(C)c(N2CCN(S(=O)(=O)c3c(C(=O)N4CCC(C)CC4)c(C)n(C)c3C)CC2)c1,.,.,.,.,.,3.6%
O=C(CCC1CCCN(C(=O)c2ccc3c(c2)OCCO3)C1)NCc1ccccc1F (centres undefined),.,26.1%,?,2.82µM*,.,16.9µM*
Cc1ccc2nc(NC(=O)COC(=O)CSc3nc(C)cc(C)n3)sc2c1,21.0%,?,9.4%,?,-10.1%,?
CCC(C)(C)C1CCc2c(sc(NC(=O)c3cccs3)c2C(N)=O)C1 (centres undefined),-13.3%,10.8%,16.6%,22.2%,-0.2%,?
Cc1ccc(C(=O)N(Cc2ccc(N(C)C)cc2)CC2CCCO2)cc1 (centres undefined),-1.3%,.,.,.,.,-7.3%
Cc1ccc(/C=N/NC(=O)c2cccc(S(=O)(=O)Nc3ccccc3Cl)c2)s1,.,-3.2%,-1.6%,0.4%,.,?
O=P(c1ccccc1)(c1ccccc1)C(O)c1ccccn1 (centres undefined),.,6.3%,0.4%,0.6%,.,-0.4%
COc1ccc(/C=C/c2ccc3cccc(O)c3n2)c(OC)c1OC,.,3.16µM*,23.1µM*,2.51µM*,.,4.78µM*
C/C(=N\Nc1ccc(Cl)cc1)c1ccccn1,14.1µM*,11.3%,20.6µM*,?,-2.3%,10.7µM*
CCC(Sc1nc2ccccc2o1)C(=O)O (centres undefined),-4.1%,-1.3%,4.2%,5.4%,-0.2%,?
CC(=O)OCC(=O)Nc1ccc(N=Nc2ccccc2)cc1,6.31µM*,2.82µM*,23.1µM*,2.82µM*,-0.3%,12µM*
CCn1c(SCC(=O)c2ccc(O)c(O)c2)nnc1-c1ccccc1OC,5.3%,-1.4%,0.4%,-1.4%,-3.5%,-16.9%
Fc1ccc(CSc2ccc(-c3ccco3)nn2)cc1,22.4µM*,3.16µM*,?,3.16µM*,-3.2%,4.78µM*
CCc1ccc(NC(=O)c2cccc(NC3=NC4CS(=O)(=O)CC4S3)c2)cc1 (centres undefined),.,-0.4%,9.0%,8.3%,.,13.5µM*
O=C(NCCSCc1ccccc1)C1CCN(S(=O)(=O)Cc2ccccc2)CC1,.,.,.,.,.,-0.2%
CCCCN1C2=NCCCN2c2ccccc21,-0.3%,0.1%,-0.5%,-0.7%,-5.6%,-1.6%
O=C(Nc1cccc(Cl)c1)OCCOc1ccccc1,.,?,14.8%,?,.,21.3µM*
C=CCSc1nnc2c(n1)[nH]c1c(C)cccc12,-19.2%,3.55µM*,?,?,9.9%,9.53µM*
NCCOc1ccccn1,10.6%[9.22 µM],.,.,.,-2.4%[7.66 µM],.
O=C(N/N=C/c1ccc(-n2ccnc2)cc1)c1cccs1,.,?,?,?,.,12µM*
CCN1CCN(Cc2ccc(NC(=O)Nc3ccccc3Cl)cc2)CC1,?,3.98µM*,18.4µM*,3.55µM*,2.5%,6.75µM*
Cc1ccc(-c2noc(CNC(=O)c3ccc(C(C)(C)C)cc3)n2)cc1,2.8%,.,.,.,.,-18.6%
Cc1cccc2c1[nH]c1nc(N/N=C\c3ccco3)nnc12,-1.0%,10.9%,3.3%,13.7%,-0.2%,-11.7%
CCOc1ccc2nc(NC(=S)N(C)C)sc2c1,3.98µM*,0.708µM*,0.366µM*,0.794µM*,-1.0%,1.35µM*
SMILES,SMN2 splice enh,NPC1 promoter act,ELG1 genotox,Rab9 promoter act,Luc counter,FLuc modulator
O=C(NCCc1cccs1)c1ccc(Cn2c(SCc3ccc(F)cc3)nc3cccnc32)cc1,18.9%,.,.,.,.,2.13µM*
O=C(N/N=C/c1cc(Br)cs1)c1ccc2c(c1)OCCO2,.,2.8%,15.2%,?,.,1.35µM*
CC(=O)N1CCN(c2ccc(NC(=O)c3ccc4ccccc4c3)cc2)CC1,.,25.4%,4.2%,?,.,-11.5%
CC(C)(C)c1ccc(OCC(=O)NCC2(N3CCOCC3)CCCCC2)cc1,.,.,.,.,.,0.9%
Cc1cc(C(=O)COC(=O)c2ccc[nH]c2=O)c(C)n1C1CC1,?,?,?,3.55µM*,-3.6%,4.78µM*
CCOC(=O)c1c(C)[nH]c(C(=O)OCCOc2ccccc2C)c1C,3.55µM*,3.98µM*,?,3.98µM*,6.2%,3.38µM*
O=C(/C(N=Nc1cccc(C(F)(F)F)c1)=C(/O)c1cccs1)C(F)(F)F,.,9.3%,-8.9%,28.5%,.,-3.3%
C/C(=N/N=C/c1ccc(N(C)C)cc1)c1ccccc1,0.501µM*,0.282µM*,0.366µM*,0.112µM*,8.91µM*,0.169µM*
CCOC(=O)CNC(=O)CSc1nc(-c2ccc(C)cc2)ns1,1.8%,7.2%,0.6%,15.7%,-2.8%,12µM*
Cc1ccc(C)c(CN2CCCN(CC(=O)Nc3ccc(C)c(C)c3)S2(=O)=O)c1,.,.,.,.,.,-12.5%
CCOc1ccc(CCNC(=O)COC(=O)c2cccc(N(C)C)c2)cc1OCC,.,3.98µM*,1.83µM*,1.58µM*,.,-12.8%
CCSc1nncn1/N=C/c1ccc(OC)c(OC)c1,?,8.2%,?,22.9%,1.8%,?
COc1cccc(-c2nc(NC(C)(C)C)c3ccccc3n2)c1O,.,0.2%,-7.4%,7.4%,.,-3.0%
O=C(Nc1ccccc1)Nc1ccc2nnsc2c1,.,?,6.0%,3.98µM*,.,7.57µM*
Cc1ccc(OCC(=O)Nc2ccc3nc(SCC(=O)N4CCCC4)sc3c2)cc1C,.,.,.,.,.,-3.3%
Cc1cc(C(=O)N/N=C/c2ccccc2)c(C)o1,.,?,?,3.16µM*,.,10.7µM*
CCN1CCN(c2cc(C)c3cc(NC(=O)c4cccc(OC)c4)ccc3n2)CC1,.,16.1%,12.3%,20.2%,.,19µM*
COc1ccc(NC(=O)Cn2c(=O)oc3cc(S(=O)(=O)NC4CCCC4)ccc32)cc1OC,.,.,.,.,.,-7.3%
CCN1CCN(C(=O)C2(NC(=O)Nc3ccccc3Cl)CCCCC2)CC1,-19.1%,-5.9%,4.8%,-1.6%,-1.5%,5.8%
O=C(Nc1nnc(-c2ccc3c(c2)CCCC3)o1)c1ccc(Cl)cc1Cl,-9.3%,-10.1%,-24.3%,-1.7%,2.3%,-0.2%
C/C(=N\NS(=O)(=O)c1ccc([N+](=O)[O-])cc1)c1ccc(NC(=O)c2ccco2)cc1,17.8µM*,10.8%,?,4.8%,-4.4%,?
Cc1ccc(-c2cc(C(=O)N3CCN(c4ccc(O)cc4)CC3)c3ccccc3n2)cc1,.,.,-0.3%,.,.,.
O=C(/C=C/c1cccc([N+](=O)[O-])c1)N1CCOCC1,3.5%,5.5%,2.0%,-5.1%,-0.3%,0.5%
Cc1ccc(N/C=C/C(=O)C(C)(C)C)c(O)c1,4.0%,4.2%,10.2%,16.6%,1.1%,19µM*
O=C(Nc1ccc(N2CCCC2)cc1)c1ccc2ccccc2c1,2.51µM*,?,?,0.891µM*,-10.1%,1.35µM*
O=C(O)c1cnn(-c2nc(-c3ccc(F)cc3)cs2)c1C(F)(F)F,27.2%,27.9%,14.4%,?,0.8%,21.3µM*
O=C(O)c1cccc(-c2noc(-c3cccc(Cl)c3)n2)c1,.,0.0891µM*,?,?,.,0.019µM*
O=C(OCC(=O)N1CCc2ccccc2C1)c1cccnc1Cl,2.7%,26.8%,?,?,4.1%,15.1µM*
